# F-actin modifier = alters cytoskeleton assembly in HUVEC cells; inhibition, % at 2 µM; hit rate 0.18% among 91,000; HUVEC TNFa F-actin phalloidin imaging, high content; AID 836;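 active = inhibition above the batch mean plus 3 SD and confirmed as a hit by visual image inspection, cut at about 30% in these data, passing the limit was not always enough; inconclusive = above the inhibition threshold but rejected on visual inspection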
# MRP reversal = reverses drug resistance mediated by MRP; H69AR cells + 2 uM doxorubicin, CellTiter-Glo, 72 h; differential viability (reversal), % at 10 µM; hit rate 0.04% among 85,000; AID 602;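 active = viability drop by adding the cancer drug above about 55%, with treated viability meeting a 40% cutoff, limit read from the data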;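 note: viability without doxorubicin minus viability with 2 µM doxorubicin for each compound; larger differential means the compound sensitizes cells more to doxorubicin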
# VCAM1 TNFa inh = reduces TNF alpha induced VCAM1 expression in HUVEC | HUVEC TNFa-induced VCAM-1 immunofluorescence, high-content imaging | hit rate 0.48% among 95,000 | inhibition, % at 2 µM;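 active = inhibition above the batch mean plus 3 SD, with images confirmed as a hit by eye, cut at about 37% in these data; inconclusive = inhibition above that limit but hit not confirmed in images; inactive = inhibition not above that limit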;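 note: 0% = TNF-stimulated DMSO wells and 100% = unstimulated control wells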
# MRP1 act = activates MRP-1 | H69AR cells + doxorubicin, viability rescue, CellTiter-Glo | hit rate 0.61% among 140,000 | viability increase, % at 10 µM;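 active = viability gain under doxorubicin at or above a set limit, the compound median plus 3 SD, cut at about 4.7% in these data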;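 note: MRP-1 overexpressing cells given doxorubicin 25 µM after compound pretreatment; 18-22 h compound pretreatment then 72 h with doxorubicin before readout; 0% = doxorubicin-only wells and 100% = vehicle-treated cells without doxorubicin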
# E-sel TNF inh = blocks E-selectin expression induced by TNF alpha; HUVEC TNFa-induced E-selectin immunofluorescence, high content; inhibition, % at 2 µM; hit rate 0.71% among 120,000;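 active = inhibition above the batch mean plus 3 SD, and confirmed as a hit on visual image review, cut at about 43% in these data; inconclusive = passes the inhibition cutoff but fails visual image review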;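 note: 0% = TNF-stimulated DMSO wells and 100% = unstimulated control wells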
# Numbers without * were called inactive; ? = inconclusive; . = not tested or not shown. Only some compounds are listed: those with a hit (about 1.5% of all), similar ones and a draw of the others.
SMILES,F-actin modifier,MRP reversal,VCAM1 TNFa inh,MRP1 act,E-sel TNF inh
O=C(Nc1cccn2ncnc12)c1ccc(Cl)cc1,19.3,.,13.8,-0.3,43.1*
COc1ccc(-c2n[nH]c(C(F)(F)F)c2-c2cc3ccccc3o2)c(O)c1,.,-21.4,-26.3,-3.7,42.6*
Cc1onc(-c2ccccc2Cl)c1C(=O)OCC(=O)N1CCCc2ccccc21,.,-2.3,.,-1.7,-11.3
CC(C)c1ccc(C(=O)NCCCN(C)C)cc1,.,.,.,-1.6,7.7
Cc1ccc(N)cc1S(=O)(=O)N(C)C,.,.,.,.,54.9*
Cc1ccc(-c2cc(-c3ccccc3)no2)c(O)c1,.,.,.,5.3*,-8.6
COc1ccc(C(=O)/C=C/Nc2ccc([N+](=O)[O-])cc2C)c(OC)c1,2.9,.,-17.7,1.1,100.0*
O=C(CC(NC(=O)C(F)(F)F)c1ccccc1)Nc1nnc(CCc2ccccc2)s1 (stereo not given),.,.,.,9.3*,.
CCCCc1ccc(-c2nc(-c3ccncc3)no2)cc1,.,9.8,.,3.5,-42.3
CCCCOc1ccc2ccccc2c1C=O,8.8,.,7.3,-2.8,52.0*
O=C(NCCCn1ccnc1)c1ccncc1,-12.2,-6.8,9.9,-1.6,-25.2
Cc1ccc(NC(=O)CSc2nnc(-c3cccs3)n2Cc2ccco2)cc1,-13.2,12.8,8.1,6.1*,-5.6
O=C(O)COc1ccc(/C=N/n2cnc3scc(-c4cccs4)c3c2=O)cc1,.,.,.,-1.6,92.8*
Cc1ccc2nc(-c3ccc(NC(=O)CCN4C(=O)c5ccccc5C4=O)cc3)sc2c1,.,.,.,-5.4,65.0*
O=c1c([N+](=O)[O-])cc(C(F)(F)F)cn1Cc1c(Cl)cccc1Cl,-17.2,.,-15.9,-2.1,13.7
COC(=O)c1cc2sc(Cl)cc2n1CC(=O)Nc1ccc(OC)c(OC)c1OC,-3.7,-1.2,0.1,-5.7,.
CCCN(CCC)CC(=O)Nc1cccc2c1OCO2,10.2,14.8,13.6,-1.0,-20.1
Cc1ccc(S(=O)(=O)N2CCC(C(=O)NCCCOC(C)C)CC2)cc1,-23.0,5.7,-12.6,-2.2,-2.0
O=C(COc1ccc(-c2nnco2)cc1)NCc1ccccc1Cl,.,.,.,-1.1,77.0*
O=C(NCCc1ccccn1)c1cc(-c2ccccc2Cl)nc2ccccc12,.,.,.,-1.2,-21.7
CCN(CC)C(=S)SCC(=O)Nc1nc(-c2ccccc2)c(-c2ccccc2)o1,.,.,.,-2.9,.
C=CCc1cccc(/C=N/NC(=O)CCCNc2ccc(C)cc2)c1O,.,.,.,0.4,68.7*
COc1ccc(NC(=O)Cn2nnc(-c3ccccc3NC(=O)c3cccs3)n2)cc1,-6.4,-6.9,-2.7,-5.2,7.2
O=C(Nc1ccc(N2CCCCC2)c(Cl)c1)c1ncn[nH]1,-32.4,.,-8.2,8.8*,.
Cc1ccc(-c2nc(NC(=O)c3nn(C)cc3[N+](=O)[O-])sc2C)cc1C,0.3,.,88.6*,-0.9,99.6*
SMILES,F-actin modifier,MRP reversal,VCAM1 TNFa inh,MRP1 act,E-sel TNF inh
C=C(C)c1cccc(C(C)(C)NC(=O)N2CCCCC2CC)c1 (stereo not given),1.8,.,-28.3,-0.8,56.9*
O=C(O)c1ccc(-c2nc(-c3ccc(Cl)cc3)cs2)cc1,.,.,.,.,-36.1
Cn1cc([N+](=O)[O-])c(C(=O)Nc2nc(-c3ccc(Cl)cc3)cs2)n1,9.8,.,30.2,-0.4,97.8*
Cc1cc(C(=O)Nc2nnc(C(F)(F)F)s2)no1,9.7,2.8,1.4,5.5*,-15.6
C=CCn1c(COc2ccccc2)nnc1SCC(=O)C(C)(C)C,-28.8,-0.1,13.8,0.1,11.3
CCN(CC)C(=O)C(=O)c1c(-c2ccccc2)[nH]c2ccccc12,.,.,.,23.1*,.
C=C(C)c1cccc(C(C)(C)NC(=O)N2CCN(CC)CC2)c1,9.8,8.2,-7.3,-2.2,-30.3
CC1=C([N+](=O)[O-])C(c2cccc(Br)c2)C2=C(N1)c1ccccc1C2=O (stereo not given),-3.0,.,93.0*,-2.1,-33.2
Cc1cc(CCN2CCC(=O)NC2=O)ccc1OC(C)C,46.2,15.2,17.1,-0.3,10.5
COc1ccc(C)cc1S(=O)(=O)Nc1cccc(SC)c1,-19.7,-1.4,51.2*,2.6,17.1
Cc1[nH]n(-c2ccc([N+](=O)[O-])cc2)c(=O)c1N=Nc1nc2ccccc2s1,5.8,-21.6,52.4*,.,19.1
COc1ccc(CNC(=O)CSCc2ccccc2Cl)cc1,.,.,.,1.2,.
N#Cc1nc(COc2ccc(F)cc2)oc1N1CCCC1,-9.8,-2.2,6.0,4.8*,.
Cc1ccc(C(=O)Nc2ccc3cn[nH]c3c2)cc1S(=O)(=O)N1CCCCC1,.,-24.9,18.0,-3.7,15.9
CC(C)c1nc(SCC(=O)NCc2ccc3c(c2)OCO3)c2c(=O)n(C)c(=O)n(C)c2n1,.,14.5,.,.,.

# Assay outcomes as filed in PubChem.
